Results on 40 compounds are retold here after PubChem BioAssay (NCI).

Where “and” joins values, the source holds several entries; their conditions need not be identical. Identical values can stand only once. The panel holds about 83,000 compounds, 20% with a hit somewhere; the sample as a whole holds those more often.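 Interpretation: 100, growth as untreated; towards 0, rising growth inhibition; 0, no net growth; 0 to -100, cell death. Compounds scoring below 10 were considered active.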 Calls of active or inactive are those of the source.

This test has as its system MDA-MB-468 breast. The experiment in a line: NCI-60 one-dose screen, 48 h (100 = growth as untreated, 0 = no growth, -100 = all killed). The settings on record: 10 µM unless noted.
`COc1ccc2[nH]c(=O)c(CN3CCN(c4nccc(-c5ccc(Cl)cc5)n4)CC3)cc2c1`: the growth is 88.6% (inactive).
For the compound `CCCCCCCCCCCCCCCc1cc(O)ccc1N`, the growth was 70.1% (inactive) and 6.15% (active).
On to `COC(=O)[C@]1(CCSC)N[C@H](c2cn(-c3ccccc3)nc2C)[C@@H]2C(=O)N(c3ccc(C)cc3)C(=O)[C@@H]21`, for which the growth is 127% (inactive).
Take `Cc1ccc(C2=Nc3c(N)ncnc3NC(c3cccc(Nc4ccnc5cc(C(F)(F)F)ccc45)c3)C2)cc1` (stereo not given): the growth is 24.8% (inactive).
With `OC(c1cc2c(Cl)cc(Cl)cc2c2cc(C(F)(F)F)ccc12)C1CCCCN1` (stereo not given), the growth is -89.1% (active).
In the case of `COc1cc2cc(Oc3ccc(NC(=O)Nc4cccc(C(F)(F)F)c4)cc3)c(C)nc2cc1OCCN1CCOCC1`, the growth is -3.82% (active).
In the case of `O=C(/C=C/c1cccc([N+](=O)[O-])c1)c1ccc(O)c(CN2CCN(c3cc4c(cc3F)c(=O)c(C(=O)O)cn4C3CC3)CC2)c1`, the growth was -24.5% (active).
In the case of `C/C(=C(/c1ccc(Cl)cc1)c1ccc(OCCCN(C)C)cc1)c1ccc(Cl)cc1`, the growth was 89.4% (inactive).
As for `CC1(C)CC[C@]2(C(=O)O)CC[C@]3(C)[C@H](CC[C@@H]4[C@@]5(C)CCC(=O)C(C)(C)[C@@H]5CC[C@]43C)[C@H]2[C@H]1OC(=O)C(F)(F)F`, the growth was -71% [100 µM] (active).
For `COc1cc(/C=C2\CN(S(=O)(=O)c3ccc(C)cc3)C/C(=C\c3cc(CN4CCOCC4)c(O)c(OC)c3)C2=O)cc(CN2CCOCC2)c1O` the value was -45.9% (active).
For `Cc1nc2sc(C(=O)Nc3ccccc3)c(N)c2cc1C(O)c1ccccc1` (stereo not given), the growth is 3.45% (active).
For the compound `COc1ccc(-c2cc(/C=C3\C(=O)Nc4cc(Cl)ccc43)[nH]n2)cc1`, the growth was 11.3% (inactive).
On to `CC1CCCC(C(=O)O)C1C(=O)O` (stereo not given), for which the growth was 97% (inactive).
Take `CN1CCN(c2ccc(OC(F)(F)F)c(Nc3ncc4c(n3)-c3c(c(C(N)=O)nn3CCO)CC4)c2)CC1`: the growth is 9.13% (active).
For the compound `COc1ccc(/C=C/C(=O)c2nnn(-c3ccc(C(=O)O)cc3)c2C)cc1OC`, the growth is 84.6% (inactive).
`COC(=O)c1n[nH]c2ccc3nc(-c4cn[nH]c4C(F)(F)F)c4c(c3c12)CCCC4`: the growth is 73.8% (inactive).
For `NC(=NC1C2CC3CC(C2)CC1C3)Nc1ccc(I)cc1` (stereo not given), the growth is -3.88% (active).
Turning to `Clc1cccc(/C=N/Nc2nc(N/N=C/c3cccc(Cl)c3)nc(N3CCCCC3)n2)c1`, the growth is 76.3% (inactive).
Regarding `O=c1c2cccc3c(Nc4c(F)cccc4F)ccc(c32)c2nc3ccccc3n12`, the growth was -33.5% (active).
As for `CCCCOc1c(N)cc(Cl)cc1C(=O)OCCN(CC)CC`, the growth is 112% (inactive).
For the compound `O=C(NCCO)C(F)(F)F`, the growth is 116% (inactive).
To `c1cnc2[nH]cc(-c3nc(-c4ccsc4)cs3)c2c1` belongs 74.6% (inactive); to `CCOC(=O)c1c(NC(=O)c2cccc(C(F)(F)F)c2)sc2cc(O)ccc12`, 85.4% (inactive).
For `CCC(C#N)(CC)c1ccccc1`, the growth is 105% (inactive).
For `Fc1cc(C2=NNC(c3ccc[nH]3)C2)ccc1-n1ccc(C(F)(F)F)n1` (stereo not given) the value was 89.7% (inactive); for `CCN1C(=O)N(CC)C2C1N=C(SC)N2/N=C/C=C/c1ccccc1OC` (stereo not given), 1.3% (active).
Turning to `Nc1ncc(-c2ccc3ncnc(N4CCc5cc(F)c(Cl)cc54)c3c2)cn1`, the growth is 15.8% (inactive) and -64% (active).
As for `O=c1[nH]c(O)c(/C=C2/C=Nc3ccccc32)[nH]1`, the growth was 66.1% (inactive).
`CCOC(=O)c1c[nH][nH]c1=O`: the growth is 93.8% (inactive).
For the compound `COc1cccc(-c2cnco2)c1OCc1c(C)c(COc2c(OC)cccc2-c2cnco2)c(C)c(COc2c(OC)cccc2-c2cnco2)c1C`, the growth is 59% (inactive).
Regarding `CCOCC[P+](c1ccccc1)(c1ccccc1)c1ccccc1`, the growth is 2.17% (active).
`Cn1c(=O)c2c(nc(Nc3cc(=O)[nH]c(=O)[nH]3)n2Cc2ccccc2)n(C)c1=O`: the growth is 84.7% (inactive).
With `O=C(Nc1ccccc1)Nc1ccc(Nc2ncnc3sc4c(c23)CCCC4)cc1`, the growth was 96.9% (inactive).
For `COc1cc(-c2nc(-c3ccccc3)[nH]c2-c2ccnc(NCCCNS(=O)(=O)c3cccc(F)c3)n2)ccc1Cl` the value was 43.2% (inactive).
As for `COc1cc(OC)cc(N2CCN(C(=O)Nc3nc4cc(F)ccc4nc3OC)CC2)c1`, the growth was -5.78% (active).
With `Cc1ccc(C2=Nc3c(N)nc(N)nc3NC(c3cccc(Nc4ccnc5cc(C(F)(F)F)ccc45)c3)C2)cc1` (stereo not given), the growth was 14.7% (inactive).
Consider `Clc1cnc(Nc2ccc(OCCN3CCCC3)cc2)nc1NCc1ccco1`, for which the growth is 16.6% (inactive).
Turning to `COc1cc(/C=N/NC(=O)Cn2c(C(C)C)nc3ccccc32)ccc1O`, the growth is 84.9% (inactive).
In the case of `CCc1ccc(/C=C/c2ccc(O)c3ncccc23)[n+](C)c1`, the growth is 19.6% (inactive).
To `COc1cc(Nc2ccnc3ccc(Br)cc23)cc(OC)c1OC` belongs 14.9% (inactive).
